From publication PMC11995724, “Antibiotic target discovery by integrated phenotypic and activity-based profiling of electrophilic fragments” (Cell chemical biology, 2025)
Among all 3,200 compounds or so, about 75 (2%) showed an effect of 50% or more. The list comes from a sample in which strong results are over-represented; it also holds similar structures and randomly drawn compounds.

test system: T1, S. aureus MSSA476; set-up: species or system S. aureus MSSA476 (TSB) or V. cholerae SAD30 (LB); 384-well bacterial growth screen at 25 uM, OD600 relative to DMSO control; conditions: relative growth, OD600, TSB; 25 µM; inhibitor
T1 construct: MSSA476

Row | SMILES | % of control remaining [%]
1 | O=C1C=CC(=O)N1c1cccc(O)c1 [10-O07, 1-(3-hydroxyphenyl)-2,5-dihydro-1H-pyrrole-2,5-dione] | 125.313
2 | CC(=O)c1cccc(S(=O)(=O)N2CCN(C(=O)CCl)CC2)c1 [4-F05, 1-[4-(3-acetylbenzenesulfonyl)piperazin-1-yl]-2-chloroethan-1-one] | 105.574
3 | CC(Cl)C(=O)N(Cc1ccccc1)Cc1ccccc1 (stereo not drawn) [5-K19, N,N-dibenzyl-2-chloropropanamide] | 103.097
4 | Cc1ccccc1-n1c(C)cc(C(=O)CCl)c1C [10-H20, 2-chloro-1-[2,5-dimethyl-1-(2-methylphenyl)-1H-pyrrol-3-yl]ethan-1-one] | 118.75
5 | Cc1ccc(NC(=O)CN2CCN(C(=O)CCl)CC2)cc1.Cl [4-D16, 2-[4-(2-chloroacetyl)piperazin-1-yl]-N-(4-methylphenyl)acetamide hydrochloride] | 131.872
6 | Cc1ccc(C2=NN(C(=O)CCl)C(c3cccs3)C2)cc1 (stereo not shown) [4-O22, 2-chloro-1-[3-(4-methylphenyl)-5-(thiophen-2-yl)-4,5-dihydro-1H-pyrazol-1-yl]ethan-1-one] | 88.0419
7 | COc1ccc(CNC(=O)CCl)cc1OC [5-O11, 2-chloro-N-[(3,4-dimethoxyphenyl)methyl]acetamide] | 81.6029
8 | N#CC(=Cc1cccc2ccccc12)C(=O)NCc1ccccc1 [8-O19, N-benzyl-2-cyano-3-(naphthalen-1-yl)prop-2-enamide] | 104.896
9 | CC(Cl)C(=O)N(C)C1CCN(c2ccccn2)CC1 (stereo not shown) [6-J20, 2-chloro-N-methyl-N-[1-(pyridin-2-yl)piperidin-4-yl]propanamide] | 95.6098
10 | COc1ccc(C(=O)CCl)cc1Cl [10-D10, 2-chloro-1-(3-chloro-4-methoxyphenyl)ethan-1-one] | -0.3125
11 | Cc1cc(C(=O)CCl)c(C)n1CCc1ccc(F)cc1 [10-G14, 2-chloro-1-{1-[2-(4-fluorophenyl)ethyl]-2,5-dimethyl-1H-pyrrol-3-yl}ethan-1-one] | 123.75
12 | C/C(O)=C(\C#N)C(=O)Nc1ccc(-c2ccccc2Cl)cc1 [9-P22, (2Z)-N-{2'-chloro-[1,1'-biphenyl]-4-yl}-2-cyano-3-hydroxybut-2-enamide] | 50.9363
13 | N#CC(C(=O)CCl)=C1Nc2cc(Cl)ccc2S1 [10-O08, 4-chloro-2-(5-chloro-2,3-dihydro-1,3-benzothiazol-2-ylidene)-3-oxobutanenitrile] | 100
